Reference: PubChem BioAssay (NCI)
The panel holds about 83,000 compounds, 20% with a hit somewhere; the sample as a whole holds those more often.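 Each cell line was grown in a 96-well plate and treated with one concentration of compound for 48 hours. Values below 10 were considered active.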 Unmarked numbers belong to inactive results. Active and inactive are the calls of the source.

Test system: HOP-92 NSCLC
Experiment: NCI-60 one-dose screen, 48 h (100 = growth as untreated, 0 = no growth, -100 = all killed)
Settings: 10 µM

In order of falling growth:
1. CCC(CC)N1C(=O)/C(=c2\sc3n(c2=O)NC2C(N=3)N(CC)C(=O)N2CC)c2ccccc21 (stereo not drawn)  120%
2. COc1cc(/C=C2\C(=O)Nc3ccccc32)ccc1OCc1ccc(Cl)cc1  112%
3. CC/C(=C/c1c(O)cccc1OC)c1ccc2c(OC)cccc2[o+]1  110%
4. CN1CCN(c2ccc(/C=N/Nc3nc4ccccc4c(=O)n3-c3ccccc3)cc2)CC1  102%
5. COC(=O)C1(C)CCC[C@]2(C)[C@H]3C[C@H]4C(C(C)C)=C[C@]3(CC[C@@H]12)[C@H]1[C@@H]4[C@@H](OC(=O)c2ccco2)CC[C@@H]1OC(=O)c1ccco1 (stereo partly drawn)  102%
6. CC1=NC2=NC(=O)/C(=C3/N=C(C)C=C(c4ccccc4)N3N)NN2C(c2ccccc2)=C1  100%
7. CC(=O)C1=C(C)NC(NN)=NC1c1cccc(Cl)c1 (stereo not drawn)  99.9%
8. CC(=O)N1C(=S)NC(=O)C1CC(C)C (stereo not drawn)  98.9%
9. COc1cc(C2N=C(NNc3ccccc3)NC(C)=C2C(C)=O)ccc1O (stereo not drawn)  90.4%
10. CCOC(=O)C1=NNC(c2ccc(Cl)cc2)C1C(=O)N1C(=S)NC(=O)C1CC(C)C (stereo not drawn)  90.2%
11. C=CCn1c(SCC(=O)Nc2ccc(C(=O)/C=C/c3ccc(Cl)cc3)cc2)nnc1-c1c[nH]c2ccccc12  79.9%
12. COc1c(N2CC3CCCNC3C2)c(F)cc2c(=O)c(C(=O)N/N=C/c3c[nH]c4ccccc34)cn(C3CC3)c12 (stereo not drawn)  79.6%
13. COc1ccc(Oc2ccc(/C=N/NC(=O)CSc3nc4ccccc4c(=O)n3-c3ccc(Cl)cc3)cc2)cc1  77.3%
14. COc1ccc(Cn2cc3c(c2-c2cc(OC)c(OC)c(OC)c2)CCc2c(CN4CCCC4)noc2-3)cc1  75.5%
15. CC(C)C[C@@H]1N[C@@]2(C(=O)Nc3ccccc32)[C@@H](c2ccc(F)cc2)[C@@H]1C(=O)c1ccc(O)cc1  74.3%
16. CCCCCc1ccc(S(=O)(=O)Nc2cccc(-c3csc(NCCN4CCN(C)CC4)n3)c2)cc1  71.2%
17. CCCCCc1ccc(S(=O)(=O)Nc2cccc(-c3csc(NC(=O)CCCCCN4CCN(CCO)CC4)n3)c2)cc1  62.7%
18. CCCCCc1ccc(S(=O)(=O)Nc2cccc(-c3csc(NC(=O)CN4CCN(C)CC4)n3)c2)cc1  62.3%
19. CCC1=Cc2cc(OC)ccc2OC12C=Cc1cc(OC)ccc1O2 (stereo not drawn)  57.3%
20. CCCCCc1ccc(S(=O)(=O)Nc2cccc(-c3csc(NC(=O)CNCCN(C)C)n3)c2)cc1  53%
21. COc1cc2oc(-c3cccc(NC(=O)c4cc(N)ccc4Cl)c3)cc(=O)c2c(OC)c1OC  51.9%
22. COc1c(N2CC3CCCNC3C2)c(F)cc2c(=O)c(C(=O)N/N=C/c3ccc(F)cc3)cn(C3CC3)c12 (stereo not drawn)  50.2%
23. Cc1c(Cl)cccc1S(=O)(=O)Nc1ccc2c(c1)C(=O)N(C1CCC(=O)NC1=O)C2=O (stereo not drawn)  49%
24. O=C(NNc1nc2cc(F)c(F)cc2n2cccc12)c1cnccn1  36.4%
25. CCCCCc1ccc(S(=O)(=O)Nc2cccc(-c3csc(NC(=O)CCCCCN4CCN(C)CC4)n3)c2)cc1  29.8%
26. NC(N)=Nc1ccc(Oc2cccc(NC(N)=Nc3ccc(Br)cc3)c2)cn1  29%
27. O=C(NNc1nc2cc(F)cc(F)c2n2cccc12)c1cnccn1  26.1%
28. O=C(NNc1nc2cc(F)ccc2n2c(CO)ccc12)c1cnccn1  11.9%
29. Cn1ccnc1C(=O)/C=C/c1ccc(CNC(=O)c2ccc(Cl)cc2)cc1  10.3%

In the case of Nc1ncc(-c2ccc3ncnc(N4CCc5cc(F)c(F)cc54)c3c2)cn1, the growth is reported as -7.6% (active).
COc1ccc2c(c1)Oc1nc(N)c(C#N)c(N)c1C2Sc1ccc(C)cc1 (stereo not drawn) was tested, and the growth was -35.9% (active).
For CN(C)CCNC(=O)c1ccc(-c2nc3ccc4[nH]ncc4c3c3c2CCC3)cc1, the growth was -29.8% (active).
In the case of C=C(C=O)[C@@H]1CC[C@]2(COC(C)=O)CC[C@]3(C)C(CC[C@@H]4[C@@]5(C)CC[C@H](OC(C)=O)C(C)(C)[C@@H]5CC[C@]43C)[C@@H]12 (stereo partly drawn), the growth is reported as -78.8% (active).
In the case of CS(=O)(=O)Nc1cc(-c2ccc3ncc(C#N)c(NCc4ccccc4O)c3c2)cnc1Cl, the growth is reported as -10.8% (active).
In the case of N#Cc1cnc2ccc(-c3cnc4[nH]ncc4c3)cc2c1N1CCc2cc(F)c(Cl)cc21, the growth is reported as -7.43% (active).
For O=C(CNc1nc(-c2cccc([N+](=O)[O-])c2)cs1)Nc1cccc([N+](=O)[O-])c1, the growth was -39.4% (active).
In the case of CC(Nc1c(C#N)cnc2ccc(-c3cnc(N)nc3)cc12)c1ccccc1 (stereo not drawn), the growth is reported as -17.3% (active).
O=C(NCc1ncc[nH]1)c1ccc(-c2nc3ccc4[nH]ncc4c3c3c2CCCC3)cc1 was tested, and the growth was -7.23% (active).
